In PubChem BioAssay (NCATS):
Records with an inconclusive call do not appear. Entries that show only a call come without a potency. Activity calls are given as the source filed them. Calls follow the shape of the dose curve; as a rule, active = well fitted inhibition curve with a large enough effect; inconclusive = small, poorly fitted or top-dose-only effect; inactive = no such curve, though single readings can be large or run the other way.

Test: S16 Schwann cell PMP22 intronic element firefly luciferase assay (AID 624032); also: nearly all actives have a fitted effect of over 30% in size
Details: S16 rat Schwann cells, PMP22 element FLuc, 24 h; series mostly up to 25.7 µM
Source text: Charcot-Marie-Tooth-Association [CMTA]
National Center for Advancing Translational Sciences [NCATS]
Charcot-Marie-Tooth (CMT) disease was first characterized by Jean-Martin Charcot and Pierre Marie in France and, independently, by Howard Henry Tooth in England in 1886. CMT is one of the most common inherited neurological diseases, affecting approximately 1 in 2,500 Americans. […] The most prevalent type of CMT is known as CMT1A and caused by a duplication of the PMP22 gene which leads to over-expression of this protein. PMP22 is a glycosylated intrinsic membrane protein accounting for 2-5% of the myelin protein content, and its over-expression results in demyelination and subsequently axonal loss.
A pair of cellular transcription-based assays was developed in the S16 rat Schwann cell lines (Hai, M., et al., 2002) stably transfected with orthogonal reporters - firefly luciferase (Fluc) and beta-lactamase (beta-Lac) - whose expression is driven by an intronic regulatory element of the PMP22 gene (Jones, E.A., et al., 2011) to recapitulate endogenous expression of PMP22. The current assay employs Fluc to report on PMP22 expression. A comprehensive library of approved drugs, the NCGC Pharmaceutical Collection (Huang, R., et al., 2011), was screened in the cross-validating platform of the orthogonal reporter assays to identify drug modulators inhibitory towards PMP22 expression.
A set of counter-screens was devised to address non-specific activity of the library. An ATP-dependent CellTiter-Glo assay (developed by Promega Corp) was utilized to control cell viability. In addition, biochemical Fluc enzyme assay was performed to assess direct inhibition of the Fluc enzymatic activity.
Hai, M., Muja, N., DeVries, G.H., Quarles, R.H. and Patel, P.I. Comparative analysis of Schwann cell lines as model systems for myelin gene transcription studies. J Neurosci Res, 2002. 69(4): pp 497-508
Huang, R., Southall, N., Wang, Y., Yasgar A., Shinn P., Jadhav, A. , Nguyen, D.-T. and Austin, C.P., The NCGC pharmaceutical collection: a comprehensive resource of clinically approved drugs enabling repurposing and chemical genomics. Sci Transl Med, 2011. 3(80): p. 80ps16.
S16 Schwann cell PMP22 intronic element firefly luciferase assay
The FLuc-expressing S16 cells were seeded in white solid 1536-well plates at between 500-750 cells/4uL in DMEM medium containing 10% FBS, w/o phenol red. After overnight incubation at 37 degree Celsius/5% C02, 23 nL of compounds or DMSO were delivered to each well using a pin tool, followed by 24h-incubation at 37 degree Celsius/5% C02. Then 4 uL ONE-Glo luminescent substrate mix (Promega) was added to each well. Luminescence was measured on a ViewLux plate reader (Perkin Elmer). The % activity was determined by normalizing to the average readings of PTC124 (a positive control) - treated cells relative to DMSO-treated cells (0% Activity). The concentration-effect curves were then classified based on curve quality (r2), response magnitude and degree of measured activity.
Potency is read from the fitted curve at half-maximal effect.

Row | Structure (SMILES) | Potency
1 | C=C1c2c(Cl)ccc(O)c2C(O)=C2C(=O)[C@@]3(O)C(O)=C(C(N)=O)C(=O)[C@@H](N(C)C)[C@@H]3[C@@H](O)[C@H]12 | inactive
2 | CCC[C@@H]1O[C@@H]2C[C@@H]3[C@H]4CCC5=CC(=O)C=C[C@@]5(C)[C@H]4[C@H](O)C[C@@]3(C)[C@@]2(C(=O)CO)O1 | inactive
3 | CCOC(=O)C1=CC(OC(CC)CC)C(NC(C)=O)C(N)C1 (stereo not given) | inactive
4 | CCCC(=O)O[C@]1(C(=O)CO)CCC2[C@@H]3CCC4=CC(=O)CC[C@]4(C)C3C(O)C[C@]21C (stereo not given in full) | inactive
5 | CCC(C)C(=O)OC1CCC=C2C=CC(C)C(CCC3CC(O)CC(=O)O3)[C@@H]21 (stereo not given in full) | inactive
6 | CCCC[C@H](CC)CN1CN(C[C@@H](CC)CCCC)CC(C)(N)C1 | inactive
7 | CC1(C)OC2CO[C@]3(COS(N)(=O)=O)OC(C)(C)OC3C2O1 (stereo not given in full) | inactive
8 | CCC(=O)OCC(=O)[C@@]1(OC(=O)CC)[C@H](C)C[C@@H]2[C@@H]3[C@H]([C@@H](O)C[C@@]21C)[C@]1(C)C=CC(=O)C=C1C[C@@H]3Cl | inactive
9 | CC[C@H]1NC(=O)c2cc(S(N)(=O)=O)c(Cl)cc2N1 | inactive
10 | NC[C@@H]1O[C@H](O[C@@H]2[C@H](O[C@@H]3O[C@H](CO)[C@@H](O)[C@@H]3O)[C@@H](O)[C@@H](N)C[C@H]2N)[C@@H](N)[C@H](O)[C@@H]1O | inactive
11 | CNC1C(OC2C(O[C@@H]3C(O)C(O)[C@@H](N=C(N)N)C(O)C3N=C(N)N)OC(C)[C@@]2(O)CO)OC(CO)C(O)C1O (stereo not given in full) | inactive
12 | CNC1CC(N)[C@H](O)[C@@H](O[C@@H]2OC(CO)C3OC4(OC(C(N)CO)C(O)C(O)C4O)O[C@@H]3[C@H]2O)C1O (stereo not given in full) | inactive
13 | CC1(C)S[C@H]2C(NC(=O)[C@@H](N)c3ccc(O)cc3)C(=O)N2[C@@H]1C(=O)O (stereo not given in full) | inactive
14 | CC(=O)N[C@H](CC(C)C)C(=O)O | inactive
15 | CC[N+](CC)(CC)CC[C@](O)(c1ccccc1)C1CCCCC1 | inactive
16 | COC(=O)N/N=C/C1=C[N+](=O)c2ccccc2[N+]1=O | inactive
17 | CC(C)C1CCC(C(=O)NC(Cc2ccccc2)C(=O)O)CC1 (stereo not given) | inactive
18 | C[C@H]1CS(=O)(=O)CCN1/N=C\c1ccc([N+](=O)[O-])o1 | inactive
19 | CC(C)=CCC[C@](C)(O)C1CC=C(C)CC1 (stereo not given in full) | inactive
20 | Cc1cccc(CN2CCN([C@@H](c3ccccc3)c3ccc(Cl)cc3)CC2)c1 | inactive

Row | Structure (SMILES) | Potency
21 | CC(=O)[C@@]1(O)CC[C@H]2[C@H]3C[C@@H](C)C4=CC(=O)C=C[C@]4(C)[C@@]3(F)[C@@H](O)C[C@]21C | inactive
22 | CO[C@]1(NC(=O)C2SC(=C(C(N)=O)C(=O)O)S2)C(=O)N2C(C(=O)O)=C(CSc3nnnn3C)CS[C@H]21 (stereo not given in full) | inactive
23 | CS(=O)(=O)c1ccc([C@H](O)[C@H](CF)NC(=O)C(Cl)Cl)cc1 | inactive
24 | CCC(C)C(=O)OC1CC(O)C=C2C=CC(C)C(CCC(O)CC(O)CC(=O)O)C21 (stereo not given) | inactive
25 | CC1(C)SC2C(N3C(=O)C(c4ccccc4)NC3(C)C)C(=O)N2C1C(=O)O (stereo not given) | inactive
26 | CC1(C)[C@@H](OC(=O)CCC(=O)O)CC[C@@]2(C)[C@H]1CC[C@@]1(C)[C@H]2C(=O)C=C2[C@H]3C[C@](C)(C(=O)O)CC[C@]3(C)CC[C@@]21C | inactive
27 | CC(=O)O[C@]1(C(C)=O)CC[C@@H]2[C@@H]3C=C(C)C4=CC(=O)CC[C@@]4(C)[C@H]3CC[C@]21C | inactive
28 | C[C@]12C=CC(=O)C=C1CCC1C2C(O)C[C@]2(C)C1CC[C@]2(O)C(=O)CO (stereo not given in full) | inactive
29 | CCC(=O)O[C@@H]1[C@H](C)O[C@H](O[C@H]2[C@@H](N(C)C)[C@H](O)[C@@H](O[C@@H]3[C@@H](CC=O)C[C@@H](C)[C@@H](O)/C=C\C=C/C[C@@H](C)OC(=O)C[C@@H](OC(=O)CC)[C@H]3OC)O[C@H]2C)C[C@]1(C)O | inactive
30 | CC1(C)O[C@H]2C[C@@H]3[C@H]4CCC5=CC(=O)CC[C@@]5(C)[C@]4(F)[C@@H](O)C[C@@]3(C)[C@@]2(C(=O)CCl)O1 | inactive
31 | Cc1ccc(S(=O)(=O)NC(=O)NN2C[C@H]3CCC[C@@H]3C2)cc1 | inactive
32 | C[C@]1(c2ccccc2)OC(C(=O)O)=CC1=O | inactive
33 | CC(=O)OC1CCC2C3CCc4cc(O)ccc4C3CCC12C (stereo not given) | inactive
34 | CC1(C)S[C@@H]2[C@H](NC(=O)[C@@H](N)c3ccccc3)C(=O)N2[C@H]1C(=O)O[C@H]1OC(=O)c2ccccc21 | inactive
35 | CC[C@@H]1OC(=O)[C@H](C)[C@H](O[C@@H]2C[C@](C)(OC)[C@H](O)[C@H](C)O2)[C@H](C)[C@H](O[C@@H]2O[C@@H](C)C[C@@H](N(C)C)[C@@H]2O)[C@](C)(O)C[C@H](C)C(=NOCOCCOC)[C@H](C)[C@H](O)[C@]1(C)O | inactive
36 | C#C[C@@]1(O)CC[C@@H]2[C@@H]3CCC4=C(CCC(=O)C4)[C@H]3CC[C@]21C | 3.89 µM (active)
37 | CC(=O)C[C@H](c1ccc([N+](=O)[O-])cc1)c1c(O)c2ccccc2oc1=O | inactive
38 | C=CC1=C(C(=O)O)N2C(=O)[C@@H](NC(=O)/C(=N\OCC(=O)O)c3csc(N)n3)[C@@H]2SC1 | inactive
39 | O=C(NC[C@@H](O)CO)c1c(I)c(C(=O)NC[C@@H](O)CO)c(I)c(N(CCO)C(=O)CO)c1I | inactive
40 | CCN[C@@H]1CN(CCCOC)S(=O)(=O)c2sc(S(N)(=O)=O)cc21 | inactive
